# Cruzain inh Det = qHTS Assay for Promiscuous and Specific Inhibitors of Cruzain (with detergent). 200,000 tested, 0.43% active. Potency, µM, for inactives: max response, negative = inhibition, actives largely listed as inhibitors. AID 1478, 2009. Cruzipain (Trypanosoma cruzi), P25779. purified cruzain, Z-FR-AMC fluorescence, 0.01% Triton;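 note: plate controls were neutral wells for no effect and buffer without enzyme for full effect; nearly all actives have a fitted effect of over 40% in size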
# Target sequence (P25779 123-467 limits assumed): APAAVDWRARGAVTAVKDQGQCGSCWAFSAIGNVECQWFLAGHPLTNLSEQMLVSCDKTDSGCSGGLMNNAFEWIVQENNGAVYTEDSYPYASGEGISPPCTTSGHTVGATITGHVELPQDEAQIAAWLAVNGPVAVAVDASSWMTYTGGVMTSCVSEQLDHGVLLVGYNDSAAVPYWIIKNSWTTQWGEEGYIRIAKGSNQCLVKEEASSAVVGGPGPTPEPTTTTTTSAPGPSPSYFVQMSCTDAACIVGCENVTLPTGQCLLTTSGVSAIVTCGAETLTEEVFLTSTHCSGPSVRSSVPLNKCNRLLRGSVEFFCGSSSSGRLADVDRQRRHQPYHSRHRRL
#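 Steps: dispense cruzain (1.5 nM final) in acetate buffer pH 5.5 with DTT and 0.01% Triton X-100; pin-transfer compounds; incubate 15 min RT; add Z-FR-AMC (2 uM final); read fluorescence every 30 s, using the 60 s intensity change.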
# Cruzain noTriton = qHTS Assay for Promiscuous and Specific Inhibitors of Cruzain (without detergent) | purified cruzain, Z-FR-AMC fluorescence, no detergent | Potency, µM, for the others: max response, negative = inhibition, hits mostly inhibitors | 200,000 tested, 2.3% active | AID 1476, 2009;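 note: plate controls were enzyme without inhibitor for no effect and buffer without enzyme for full effect; nearly all actives have a fitted effect of over 40% in size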
#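 Detergent-free condition (0.00005% Triton X-100) in acetate buffer pH 5.5 with DTT. 1.5 nM enzyme and compound were pre-mixed 15 min, then 2 uM Z-FR-AMC substrate added; reaction progress from fluorescence change between first and third reads (60 s).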
# Numbers without * were called inactive; ? = inconclusive; ! = not active in a repeat. Rows were chosen to be rich in hits. Some 2.5% of all compounds tested hit in one or more screens of this group. Calls come from the whole dose curve; as a rule, active = well fitted curve in the direction sought with a large enough effect; inconclusive = small, poorly fitted or top-dose-only effect, or another doubt; inactive = no such curve, though single readings can be large; an effect the other way counts as inactive or inconclusive. Potency is the fitted concentration of half-maximal effect.
SMILES,Cruzain inh Det,Cruzain noTriton
CCC(=O)N1CCc2cc(CNS(=O)(=O)c3ccccc3F)ccc21,0%,-4%
COc1ccc(CCNC(=O)C(=O)NCC(c2ccc3c(c2)OCO3)N2CCOCC2)cc1OC (centres undefined),0%,-6%
Nc1ccc(C2=Nc3cccc4cccc(c34)N2)cc1,-20%,3.2µM*
COc1ccc(C(=O)Nc2cc(S(=O)(=O)c3ccc(Cl)cc3)c(O)c(C)c2C)cc1,-3%,6%
Cc1cccc(NC(=O)CN2C(=O)COc3ccc(S(=O)(=O)Nc4ccccc4)cc32)c1C,3%,?
Cc1nc2cccnc2n1-c1cccc(C(=O)N2CCN(c3ccc(Cl)cc3)CC2)c1,-7%,?
COc1cc(NC(=O)c2ccc(Cl)cc2Cl)ccc1-c1cc2ccccc2oc1=O,1%,20µM*
Cc1cc(C)cc(OCC(=O)Nc2cccc(-c3nc4ccccc4[nH]3)c2)c1,-5%,-21%
CC(C)NC(=O)c1nn(C)c2c1CS(=O)(=O)c1ccccc1-2,-3%,7%
CCc1ccc2oc(C(=O)Nc3sc4c(c3C(=O)NC)CCCC4)cc(=O)c2c1,-2%,-1%
O=C(O)C12CC3(C(=O)O)CC(C(=O)O)(CC(C(=O)O)(C1)C3=O)C2=O,3%,6%
Cc1cccc(-c2nc(CSc3nncn4c3cc3sccc34)c(C)o2)c1,0%,-2%
Cc1cc([N+](=O)[O-])cc(C)c1OCC(=O)N/N=C/c1ccc(OC(=O)c2ccccc2Br)cc1,-4%,10µM*
COc1ccc(/C=C/C(=O)/C=C/c2ccc(OC)cc2OC)c(OC)c1,6%,3.2µM*
O=C(/C=C\NCC(=O)c1ccccc1)c1ccc(F)cc1,-15%,-23%
COc1ccc(/C=C2/C(=O)N(Cc3ccccc3)N=C2C)cc1,0%,1%
CN(C)c1ccc(C(=C2C=CC(=[N+](C)C)C=C2)c2ccccc2)cc1,0%,25µM*!
O=C(NCCC1=CCCCC1)C1CCN(S(=O)(=O)c2cccc3nsnc23)CC1,-1%,25µM*
CC(C)CC(=O)Nc1ccc(C(=O)NNC(=O)C(c2ccccc2)c2ccccc2)cc1,6%,25µM*
CC(C)(C)c1ccc(C(=O)NC(Cc2c[nH]c3ccccc23)C(=O)OCC(=O)c2ccc(Cl)cc2)cc1 (centres undefined),-4%,25µM*
CCOc1ccc2cc(C#N)c(SCC(=O)NC(C)CC)nc2c1 (centres undefined),3%,13µM*
N[C@@H](Cc1c[nH]c2cc([N+](=O)[O-])ccc12)C(=O)O,3%,15%
CN1CCc2c(sc3c2C(=O)NC(c2ccc(C(C)(C)C)cc2)N3)C1 (centres undefined),-10%,1%
COc1ccc(Br)c2c1-c1nc(NC(=O)c3cccc(C)c3)sc1C2,-2%,6.3µM*
CC(C)OC(=O)c1cc2ccccc2[nH]1,-5%,-10%
SMILES,Cruzain inh Det,Cruzain noTriton
COc1ccc(/C=C/c2nc(C#N)c(NC3CCCCC3)o2)cc1OC,-8%,?
CCc1c(O)nc(SCC(=O)Nc2ccc3c(c2)CCC3)[nH]c1=O,1%,-12%
CCCCC(CC)Cn1c(O)c(/C=C2\C=NN=C2c2ccccc2)sc1=S (centres undefined),-1%,7.9µM*
CCC(=O)N1c2ccccc2CC1C(=O)NCCCN1CCN(c2cc(C)ccc2C)CC1 (centres undefined),0%,6%
Cc1nc2cnc(N3CCOCC3)nc2n(Cc2cccs2)c1=O,-1%,-7%
O=c1c2ccccc2[nH]c(=S)n1Cc1cccs1,-3%,25µM*
COc1cccc(-c2noc(-c3cc(C(C)C)[nH]n3)n2)c1OC,-2%,2%
CCOC(=O)c1sc(NC(=O)CSc2nnnn2-c2ccc(C)cc2)c(C(=O)OCC)c1C,1%,-29%
O=C(Cn1c(=O)c2ccccc2n(CC(=O)Nc2ccccc2F)c1=O)NCCc1ccccc1,1%,-16%
CCCCNC(=O)C(CC)Sc1nnc(-c2cccc(F)c2)c(-c2cccc(F)c2)n1 (centres undefined),-3%,-6%
COc1cccc(-c2cc(C(=O)Nc3cc(C)on3)no2)c1,0%,-5%
COc1ccc([N+](=O)[O-])cc1NC(=O)C(C)c1ccccc1 (centres undefined),-7%,-4%
O=C(Nc1ccncc1)c1cn(-c2ccccc2)nc1-c1cccs1,-4%,-8%
CCOc1ccc(C2=NC(c3ccncc3)=Nc3ccc(C)cc3N2)cc1OCC,-4%,?
COc1cccc(Cn2cnc3c(NS(=O)(=O)c4cc(Cl)ccc4Cl)c(C)c(C)cc32)c1,-6%,?
Cc1cccc(Cn2c(=O)n(CC3CCC(C(=O)N4CCOCC4)CC3)c(=O)c3sccc32)c1 (centres undefined),-2%,14%
CN(C)c1nc(N2CCOCC2)nc(N(c2ccccc2)c2ccccc2)n1,-1%,?
COc1cc2c(cc1OC)C(COc1ccccc1OC)N(C(=O)c1ccccc1OC)CC2 (centres undefined),0%,?
COc1cc(NC(=O)CSc2ccc(-c3sc(C)nc3C)nn2)cc(OC)c1,-9%,?
COc1ccc(C(=O)Nc2ccc(C(=O)OCC(=O)c3ccccc3)cc2)cc1,2%,6.3µM*
COc1ccc2nc(N3C(=O)/C(=C/c4ccccc4)NC3=S)sc2c1,-1%,13µM*
Cc1ccc(NC(=O)CC2Nc3ccccc3NC2=O)cc1C (centres undefined),-12%,0%
COc1ccc(-n2nnnc2C2CCN(S(=O)(=O)c3ccc(NC(C)=O)cc3)CC2)cc1,-2%,?
CCOc1ccc(-n2ccnc2SCC(=O)Nc2ccc(OC)cc2OC)cc1,-5%,0%
c1ccc(Nc2nc3ccccc3[nH]2)nc1,25µM*,10µM*
SMILES,Cruzain inh Det,Cruzain noTriton
CCOC(=O)c1c(-c2ccc(Br)cc2)csc1NC(=O)c1ccc(F)cc1,-2%,-12%
O=c1c(Oc2ccccc2F)coc2cc(OCc3cnn(-c4ccccc4)c3)ccc12,-4%,-29%
O=C(O)[C@H]1[C@H](C(=O)O)[C@H](C(=O)O)C[C@@H]1C(=O)O,1%,15%
COc1ccc(N2CCN(C(CNS(=O)(=O)c3ccc(OC)c(C)c3)c3ccco3)CC2)cc1 (centres undefined),-4%,2%
CCOc1ccc2[nH]c(=O)c(CN(Cc3ccco3)C(CC)c3nnnn3Cc3ccccc3)cc2c1 (centres undefined),-11%,11%
CC(C)n1c(SCC(=O)Nc2ccc(F)cc2)nc2c(oc3ccccc32)c1=O,2%,-1%
Clc1ccc(-c2nnc(-c3ccc(Br)cc3)c(N3CCSCC3)n2)cc1,1%,20µM*
Cc1cc[c]([Sb]2[O]C([C@H](O)[C@H](O)C(=O)O)[C@@H](CO)[O]2)cc1 (some centres undefined),3%,1%
CC1CCN(C(=O)CN2c3ccc(Br)cc3-c3ccccc3S2(=O)=O)CC1,-5%,-9%
Cc1cc(NCCCO)n2c(nc3ccccc32)c1C#N,-15%,32µM*
CSc1nc2sc3c(c2c(=O)n1-c1ccc(F)c(Cl)c1)CCN(C(C)=O)C3,-1%,5%
C/C(=N/N=C1/NC(=O)CC(C(=O)O)S1)c1ccccc1 (centres undefined),-4%,2%
N=C1[C@@H](O)[C@]2(I)c3ccccc3N3C(=N)[C@H](O)[C@@H]4c5ccccc5N1[C@@H]4[C@@H]32,-3%,-1%
O=C(NNC(=O)c1sc2cccc(Cl)c2c1Cl)NC1CCCCC1,-9%,-7%
